Test results published in PubChem BioAssay (NCI).
About 83,000 compounds went through this panel and 20% of them were active in at least one assay; those are over-represented in the sample as a whole.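 Step 1: grow cells in 96-well plates. Step 2: add test compound at a single concentration. Step 3: incubate 48 h. Step 4: record percent growth.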 Unmarked numbers belong to inactive results. The source made the active and inactive calls. The calls were made as follows: active = growth percent below 10; inactive = the rest.

How the values were obtained:
Test in all cases: NCI-60 one-dose screen, 48 h (100 = growth as untreated, 0 = no growth, -100 = all killed)
Details in all cases: 10 µM unless noted
SK-MEL-2 melanoma = tested on: SK-MEL-2 melanoma
EKVX NSCLC = tested on: EKVX NSCLC
SN12C renal = tested on: SN12C renal
UO-31 renal = tested on: UO-31 renal
TK-10 renal = tested on: TK-10 renal
ACHN renal = tested on: ACHN renal
CAKI-1 renal = tested on: CAKI-1 renal
A498 renal = tested on: A498 renal
CCRF-CEM leukemia = tested on: CCRF-CEM leukemia
MOLT-4 leukemia = tested on: MOLT-4 leukemia
SR leukemia = tested on: SR leukemia
RPMI-8226 leukemia = tested on: RPMI-8226 leukemia
OVCAR-8 ovarian = tested on: OVCAR-8 ovarian
OVCAR-5 ovarian = tested on: OVCAR-5 ovarian
OVCAR-4 ovarian = tested on: OVCAR-4 ovarian
SK-OV-3 ovarian = tested on: SK-OV-3 ovarian
IGROV1 ovarian = tested on: IGROV1 ovarian
OVCAR-3 ovarian = tested on: OVCAR-3 ovarian
HS 578T breast = tested on: HS 578T breast
NCI/ADR-RES ovarian = tested on: NCI/ADR-RES ovarian

Row | SMILES | growth (SK-MEL-2 melanoma) | growth (EKVX NSCLC) | growth (SN12C renal) | growth (UO-31 renal) | growth (TK-10 renal) | growth (ACHN renal) | growth (CAKI-1 renal) | growth (A498 renal) | growth (CCRF-CEM leukemia) | growth (MOLT-4 leukemia) | growth (SR leukemia) | growth (RPMI-8226 leukemia) | growth (OVCAR-8 ovarian) | growth (OVCAR-5 ovarian) | growth (OVCAR-4 ovarian) | growth (SK-OV-3 ovarian) | growth (IGROV1 ovarian) | growth (OVCAR-3 ovarian) | growth (HS 578T breast) | growth (NCI/ADR-RES ovarian)
1 | N#CC1CCc2c(c(-c3ccc4nc(N)sc4c3)nc3ccc4[nH]ncc4c23)C1 (stereo not given) | 51.7% | 64.8% | 62.5% | 31.2% | 41.6% | 29.6% | 11.3% | -3.66% (active) | 42.6% | 17.2% | 9.04% (active) | 43.4% | 46.4% | 65.5% | 64.9% | 33.7% | 53.2% | 69.7% | 30.9% | 63.7%
2 | CCN1CCN(CC(=O)Nc2nc3ccc(NCc4ccc(F)cc4)cc3s2)CC1 | 106% | 86.6% | 88.5% | 75.6% | 105% | 94.7% | 89.9% | 95.2% | 87% | 84.8% | 80.2% | 77.3% | 95.6% | 94.8% | 84% | 105% | 103% | 99.4% | 92.9% | 92.2%
3 | CCCCC#Cc1c(I)n(C)c(=O)[nH]c1=O | 63.2% | 52.9% | 39.4% | -78% (active) | 50% | -75.7% (active) | -54.2% (active) | 94.2% | -51.4% (active) | -61.1% (active) | -35.9% (active) | 19.2% | -12.4% (active) | 80.2% | -80.2% (active) | 95.5% | -92.5% (active) | -90.7% (active) | -6.87% (active) | 85.7%
4 | N#Cc1c(-c2ccccc2)nc(SCc2nnc(-c3ccc(Cl)cc3)o2)[nH]c1=O | 80.4% | 95.5% | 97.6% | 74.6% | 90.6% | 109% | 93.6% | 107% | 85.5% | 79.9% | 105% | 95.6% | 93.6% | 114% | 106% | 55.4% | 103% | 103% | 93.8% | 93.3%
5 | C#CC#CC#CC#CC#CC#CC#CC#CC[C@@H]1OC[C@@H](COC(=O)O[C@@H](C(=O)O[C@H]2C[C@@]3(O)[C@@H](OC(=O)c4ccccc4)[C@@H]4[C@]5(OC(C)=O)CO[C@@H]5C[C@H](O)[C@@]4(C)C(=O)[C@H](OC(C)=O)C(=C2C)C3(C)C)[C@@H](NC(=O)c2ccccc2)c2ccccc2)O1 | 105% | 35.2% | 21.4% | 35.2% | 123% | 26.5% | 81.3% | 52.9% | 6.05% (active) | 9.3% (active) | 3.63% (active) | 5.29% (active) | 94.7% | 5.15% (active) | 83.9% | 98.6% | 19.3% | 100% | 94.1% | 62.5%
6 | O=C(Cc1cccc(OC(F)(F)F)c1)Nc1ccc(CCCCc2nnc(NC(=O)Cc3ccccn3)s2)nn1 | 116% | 73.8% | 68.5% | 45.1% | 65% | 70% | 70.4% | 20.6% | 43% | 43.8% | 41.3% | 6.13% (active) | 65% | 86.7% | 76.3% | 75.1% | 78.9% | 87.3% | 79.3% | 85.6%
7 | CN(C)S(=O)(=O)Oc1ccc(-c2sc3cc(OS(=O)(=O)N(C)C)ccc3c2C(=O)c2ccc(OCCN3CCCCC3)cc2)cc1 | 75.5% | 68.9% | 87.1% | 43.6% | 79% | 32.3% | 73.4% | 85.2% | 18.8% | 36.6% | -20.2% (active) | 38.1% | 43.8% | 78.4% | 49.7% | 62.4% | 81% | 69.3% | 59.7% | 72.3%
